Results reported in PubChem BioAssay (EPA / NIEHS).
Activity calls are given as the source filed them. How the source made its calls: active means hit-call score of the fitted dose curve at least 0.9, where 1 is the maximum; inactive means score below 0.9.

Key:
Details in all cases: mRNA level, 48 h; actives raise or lower the signal
[1] = read-out: Alpha-fetoprotein (AFP) gene, AFP (gene 174); experiment: LTEA_HepaRG_AFP: Life Technologies and Expression Analysis (LTEA) Assay for Alpha-fetoprotein (AFP) gene using HepaRG (AID 2283472)
Outline: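 HepaRG, single lot; 48 h post-plating -> serum-free induction medium; cpd 8-pt, 100 uM top, half-log, 0.5% DMSO, duplicate, 48 h. RNA -> qRT-PCR AFP, norm ACTB/GAPDH/POLR2A. Bidirectional fit vs DMSO.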

BCL2L11 (gene 10018) = experiment: LTEA_HepaRG_BCL2L11: Life Technologies and Expression Analysis (LTEA) Assay for Bcl-2 (BCL2L11) gene using HepaRG (AID 2283473)
Outline: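 HepaRG, 48 h exposure, 8-pt half-log series from 100 uM in 0.5% DMSO, duplicates; qRT-PCR (Fluidigm TaqMan) for BCL2L11, housekeeping-normalized; bidirectional curve fit relative to DMSO baseline.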

[2] = read-out: Apolipoprotein A-V (APOA5) gene, APOA5 (gene 116519); experiment: LTEA_HepaRG_APOA5: Life Technologies and Expression Analysis (LTEA) Assay for Apolipoprotein A-V (APOA5) gene using HepaRG (AID 2283474)
Outline: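 HepaRG, 48 h chemical exposure in serum-free induction medium, 8-pt half-log series (top 100 uM), 0.5% DMSO vehicle, duplicates. Readout: APOA5 mRNA by qRT-PCR, housekeeping-normalized; bidirectional fit vs DMSO baseline.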

[3] = read-out: Apoptosis regulator Bcl-2 (Homo sapiens) (UniProt P10415); experiment: LTEA_HepaRG_BCL2: Life Technologies and Expression Analysis (LTEA) Assay for Bcl-2 gene using HepaRG (AID 2283475)
Outline: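 HepaRG, plated 48 h then switched to serum-free induction medium; dosed 48 h, 8 conc. (max 100 uM, half-log steps), duplicate, 0.5% DMSO. Lysis in RLT, RNA isolated, TaqMan qRT-PCR for BCL2; ACTB/GAPDH/POLR2A normalisation; bidirectional fit vs DMSO.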

[4] = read-out: Bcl-2 (BID) gene, BID (gene 637); experiment: LTEA_HepaRG_BID: Life Technologies and Expression Analysis (LTEA) Assay for Bcl-2 (BID) gene using HepaRG (AID 2283476)
Outline: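 Transcript levels of BID, measured by qRT-PCR and normalized to three housekeeping genes, were fitted bidirectionally against DMSO controls. Cells were HepaRG, dosed 48 h at up to 100 uM.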

Caspase-3 (Homo sapiens) = Caspase-3 (Homo sapiens) (UniProt P42574); experiment: LTEA_HepaRG_CASP3: Life Technologies and Expression Analysis (LTEA) Assay for cysteine-aspartic acid protease (CASP3) using HepaRG (AID 2283477)
Sequence of Caspase-3 (Homo sapiens) (P42574 whole entry, looked up): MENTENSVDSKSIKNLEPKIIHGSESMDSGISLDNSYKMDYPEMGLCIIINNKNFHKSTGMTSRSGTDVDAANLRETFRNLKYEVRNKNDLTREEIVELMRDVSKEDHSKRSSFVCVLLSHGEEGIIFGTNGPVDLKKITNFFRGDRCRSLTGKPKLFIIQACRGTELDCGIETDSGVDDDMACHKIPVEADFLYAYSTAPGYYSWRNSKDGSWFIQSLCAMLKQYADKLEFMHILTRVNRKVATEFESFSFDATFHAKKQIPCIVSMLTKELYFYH
Outline: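 HepaRG, 48 h exposure, 8 conc. (top 100 uM, half-log steps, duplicate), 0.5% DMSO vehicle; qRT-PCR of CASP3 transcript, housekeeping-normalised (ACTB/GAPDH/POLR2A); bidirectional curve fit vs DMSO baseline.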

[5] = read-out: Cytochrome P450 (CYP24A1), CYP24A1 (gene 1591); experiment: LTEA_HepaRG_CYP24A1: Life Technologies and Expression Analysis (LTEA) Assay for Cytochrome P450 (CYP24A1) using HepaRG (AID 2283478)
Outline: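 qRT-PCR read-out: CYP24A1 transcript levels normalized to three housekeeping genes, bidirectional curve fits against 0.5% DMSO baseline. Human HepaRG cells treated 48 h with chemicals at eight concentrations from 100 uM in half-log steps.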

[6] = read-out: Cytochrome P450 (CYP1A2), CYP1A2 (gene 1544); experiment: LTEA_HepaRG_CYP1A2: Life Technologies and Expression Analysis (LTEA) Assay for Cytochrome P450 (CYP1A2) using HepaRG (AID 2283479)
Outline: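 HepaRG, 48 h exposure, top 100 uM, half-log 8-pt, 0.5% DMSO vehicle, duplicates. Readout: TaqMan qRT-PCR of CYP1A2 mRNA, housekeeping-normalized (ACTB/GAPDH/POLR2A). Gain/loss fit relative to DMSO baseline.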

[7] = read-out: cysteine-aspartic acid protease (CASP8), CASP8 (gene 841); experiment: LTEA_HepaRG_CASP8: Life Technologies and Expression Analysis (LTEA) Assay for cysteine-aspartic acid protease (CASP8) using HepaRG (AID 2283480)
Outline: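 HepaRG, 48 h exposure, duplicate wells; 8 conc, half-log from 100 uM, 0.5% DMSO. Serum-free induction medium. CASP8 mRNA by TaqMan qRT-PCR, norm. ACTB/GAPDH/POLR2A; gain/loss fitted vs DMSO.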

[8] = read-out: Cytochrome P450 (CYP2B6), CYP2B6 (gene 1555); experiment: LTEA_HepaRG_CYP2B6: Life Technologies and Expression Analysis (LTEA) Assay for Cytochrome P450 (CYP2B6) using HepaRG (AID 2283481)
Outline: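 Read-out is CYP2B6 mRNA by TaqMan qRT-PCR, normalized to three housekeeping genes and fitted bidirectionally against 0.5% DMSO baseline. Human HepaRG cells received test chemicals for 48 h, top concentration 100 uM, half-log dilutions.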

[9] = read-out: Cytochrome P450 2C19 (Homo sapiens) (UniProt P33261); experiment: LTEA_HepaRG_CYP2C19: Life Technologies and Expression Analysis (LTEA) Assay for CYP2C19 using HepaRG (AID 2283482)
Outline: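 HepaRG, 48 h chemical exposure, 8-pt half-log series from 100 uM in 0.5% DMSO, duplicates. Readout: CYP2C19 mRNA by TaqMan qRT-PCR, housekeeping-normalized. Bidirectional fit vs DMSO baseline; phenobarbital 1mM as induction control.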

CYP2C8 (gene 1558) = experiment: LTEA_HepaRG_CYP2C8: Life Technologies and Expression Analysis (LTEA) Assay for CYP2C8 using HepaRG (AID 2283483)
Outline: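 CYP2C8 mRNA induction or loss, by qRT-PCR normalized to ACTB/GAPDH/POLR2A, is read in HepaRG cells after 48 h treatment. Concentrations run from 100 uM down in half-log dilutions, with 0.5% DMSO as vehicle and baseline.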

CYP2C9 (gene 1559) = experiment: LTEA_HepaRG_CYP2C9: Life Technologies and Expression Analysis (LTEA) Assay for CYP2C9 using HepaRG (AID 2283484)
Outline: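 Cells plated 48 h, switched to serum-free induction medium, then treated in duplicate for 48 h at eight concentrations (max 100 uM, 0.5% DMSO). RNA then analysed by qRT-PCR for CYP2C9; curves fitted in both directions relative to DMSO.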

CYP4A11 (gene 1579) = experiment: LTEA_HepaRG_CYP4A11: Life Technologies and Expression Analysis (LTEA) Assay for CYP4A11 using HepaRG (AID 2283486)
Outline: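 CYP4A11 transcript levels were quantified by TaqMan qRT-PCR after HepaRG human liver cells were treated for 48 hours with test chemicals (top 100 uM, half-log dilutions, 0.5% DMSO). Gain or loss of signal was fitted relative to DMSO.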

[10] = read-out: Cytochrome P450 3A4 (Homo sapiens) (UniProt P08684); experiment: LTEA_HepaRG_CYP3A4: Life Technologies and Expression Analysis (LTEA) Assay for CYP3A4 using HepaRG (AID 2283487)
Outline: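 Differentiated HepaRG cells in serum-free induction medium exposed in duplicate for 48 h to 8 half-log concentrations up to 100 uM in 0.5% DMSO. CYP3A4 mRNA measured by qRT-PCR normalized to ACTB, GAPDH and POLR2A; bidirectional fit versus DMSO.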

[11] = read-out: DNA damage-inducible transcript 3 (DDIT3), DDIT3 (gene 1649); experiment: LTEA_HepaRG_DDIT3: Life Technologies and Expression Analysis (LTEA) Assay for DNA damage-inducible transcript 3 (DDIT3) using HepaRG (AID 2283488)
Outline: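 HepaRG plated 48 h, switched to serum-free induction medium, dosed 48 h (100 uM top, half-log, 8 pts, 0.5% DMSO, n=2); RNA isolated; DDIT3 by qRT-PCR; bidirectional curve fit vs DMSO.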

[12] = read-out: Early growth response protein 1 (EGR1) transcription factor, EGR1 (gene 1958); experiment: LTEA_HepaRG_EGR1: Life Technologies and Expression Analysis (LTEA) Assay for Early growth response protein 1 (EGR1) transcription factor using HepaRG (AID 2283490)
Outline: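 Read-out is EGR1 mRNA level by qRT-PCR, normalized to three housekeeping genes and analysed for gain or loss of signal against 0.5% DMSO. Source cells: human HepaRG, treated 48 h at up to 100 uM in half-log dilutions.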

CYP2E1 (gene 1571) = experiment: LTEA_HepaRG_CYP2E1: Life Technologies and Expression Analysis (LTEA) Assay for CYP2E1 using HepaRG (AID 2283485)
Outline: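 Human liver line HepaRG, plated 48 h, then serum-free induction medium + chemical x 48 h; 8-pt CRC from 100 uM, half-log, 0.5% DMSO, n=2. Readout: CYP2E1 mRNA qRT-PCR vs ACTB/GAPDH/POLR2A; bidirectional fit vs DMSO.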

[13] = read-out: Ezrin (EZR), EZR (gene 7430); experiment: LTEA_HepaRG_EZR: Life Technologies and Expression Analysis (LTEA) Assay for Ezrin (EZR) using HepaRG (AID 2283491)
Outline: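 Differentiated human HepaRG cells, 48 h after plating, were exposed in serum-free induction medium for 48 hours to eight half-log concentrations up to 100 uM in 0.5% DMSO. EZR mRNA was measured by TaqMan qRT-PCR, normalized to ACTB, GAPDH and POLR2A, and fitted bidirectionally against DMSO.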

[14] = read-out: Pro-epidermal growth factor (Homo sapiens) (UniProt P01133); experiment: LTEA_HepaRG_EGF: Life Technologies and Expression Analysis (LTEA) Assay for Epidermal growth factor (EGF) using HepaRG (AID 2283489)
Outline: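 qRT-PCR readout of EGF transcript after 48 h chemical exposure of HepaRG cells; eight concentrations from 100 uM down in half-log steps, duplicate wells, 0.5% DMSO vehicle. Bidirectional curve fitting against DMSO baseline.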

Measured: AC50

Sequence of Apoptosis regulator Bcl-2 (Homo sapiens) (P10415 whole entry, looked up): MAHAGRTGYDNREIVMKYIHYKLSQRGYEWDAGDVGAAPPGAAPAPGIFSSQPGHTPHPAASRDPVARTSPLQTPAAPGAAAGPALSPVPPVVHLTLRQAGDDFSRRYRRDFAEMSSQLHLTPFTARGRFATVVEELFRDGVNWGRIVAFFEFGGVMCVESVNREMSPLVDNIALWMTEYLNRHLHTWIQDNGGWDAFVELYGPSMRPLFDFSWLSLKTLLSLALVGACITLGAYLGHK
Sequence of Cytochrome P450 2C19 (Homo sapiens) (P33261 whole entry, looked up): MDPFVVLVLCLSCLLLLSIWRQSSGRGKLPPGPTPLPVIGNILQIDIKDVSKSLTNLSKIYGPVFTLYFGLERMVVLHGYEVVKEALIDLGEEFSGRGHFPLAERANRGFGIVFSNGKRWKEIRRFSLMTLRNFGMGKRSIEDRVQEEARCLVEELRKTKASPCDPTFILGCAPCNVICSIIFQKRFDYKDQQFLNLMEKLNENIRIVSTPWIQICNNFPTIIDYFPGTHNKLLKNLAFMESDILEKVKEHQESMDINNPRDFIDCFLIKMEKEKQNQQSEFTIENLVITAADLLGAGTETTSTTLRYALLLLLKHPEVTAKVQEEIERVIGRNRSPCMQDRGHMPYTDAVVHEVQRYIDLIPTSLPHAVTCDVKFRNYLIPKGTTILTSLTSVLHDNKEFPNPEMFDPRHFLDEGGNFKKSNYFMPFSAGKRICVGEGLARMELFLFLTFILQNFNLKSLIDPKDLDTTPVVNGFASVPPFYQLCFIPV
Sequence of Cytochrome P450 3A4 (Homo sapiens) (P08684 whole entry, looked up): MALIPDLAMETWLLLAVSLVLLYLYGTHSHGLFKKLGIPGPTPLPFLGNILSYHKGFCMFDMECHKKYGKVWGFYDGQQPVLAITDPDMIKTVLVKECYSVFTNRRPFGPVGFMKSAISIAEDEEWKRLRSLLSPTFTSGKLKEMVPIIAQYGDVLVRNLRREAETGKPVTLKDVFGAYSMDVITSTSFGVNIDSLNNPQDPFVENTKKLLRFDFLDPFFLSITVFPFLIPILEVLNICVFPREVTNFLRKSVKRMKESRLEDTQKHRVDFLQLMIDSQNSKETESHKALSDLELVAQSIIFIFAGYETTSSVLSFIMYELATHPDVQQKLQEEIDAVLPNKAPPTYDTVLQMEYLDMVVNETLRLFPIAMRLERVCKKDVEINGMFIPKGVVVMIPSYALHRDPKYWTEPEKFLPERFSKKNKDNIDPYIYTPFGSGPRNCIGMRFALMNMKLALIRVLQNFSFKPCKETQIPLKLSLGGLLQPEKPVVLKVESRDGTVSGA

CC(C)(O)c1ccc(CNC(=O)c2cccnc2Oc2ccc3nonc3c2)cc1
active: [6] 50 µM | [8] 0.987 µM | [9] 12.1 µM | CYP2C8 (gene 1558) 13 µM | [10] 8.42 µM
inactive: [1] | BCL2L11 (gene 10018) | [2] | [3] | [4] | Caspase-3 (Homo sapiens) | [5] | [7] | CYP2C9 (gene 1559) | CYP4A11 (gene 1579) | [11] | [12]

Cc1cccc2ccccc12
inactive: [1] | BCL2L11 (gene 10018) | [2] | [3] | [4] | Caspase-3 (Homo sapiens) | [5] | [6] | [7] | [8] | [9] | CYP2C8 (gene 1558) | CYP2C9 (gene 1559) | CYP2E1 (gene 1571) | CYP4A11 (gene 1579) | [11] | [12] | [13]

O=C1O[C@H]([C@@H](O)CO)C(O)=C1O
inactive: [1] | BCL2L11 (gene 10018) | [2] | [3] | [4] | Caspase-3 (Homo sapiens) | [5] | [6] | [7] | [8] | [9] | CYP2C8 (gene 1558) | CYP2C9 (gene 1559) | CYP4A11 (gene 1579) | [10] | [11] | [14] | [12] | [13]

CC[C@@H]1C[C@H](N(Cc2cc(C(F)(F)F)cc(C(F)(F)F)c2)C(C)=O)c2cc(C(F)(F)F)ccc2N1C(=O)OC(C)C
inactive: [1] | BCL2L11 (gene 10018) | [2] | [3] | [4] | Caspase-3 (Homo sapiens) | [5] | [7] | CYP2C9 (gene 1559) | [11] | [12] | [13]
active: [6] 21.3 µM | [8] 0.735 µM | [9] 0.507 µM | CYP2C8 (gene 1558) 0.814 µM | CYP2E1 (gene 1571) 3.17 µM | CYP4A11 (gene 1579) 15.6 µM | [10] 0.29 µM

COc1ccc2cc(S(=O)(=O)N[C@H](CC(=O)N[C@H](Cc3ccc(CN4[C@H](C)CCC[C@@H]4C)cc3)C(=O)N(C)C(C)C)c3ccc4c(c3)OCO4)ccc2c1
active: BCL2L11 (gene 10018) 84.9 µM | [4] 21.6 µM | Caspase-3 (Homo sapiens) 19.4 µM | [6] 7.93 µM | [7] 25.1 µM | [8] 11.5 µM | [9] 23.7 µM | CYP2C9 (gene 1559) 11.9 µM | CYP4A11 (gene 1579) 20.7 µM | [10] 24 µM | [11] 20.4 µM | [12] 33.3 µM
inactive: [1] | [2] | [3] | [5] | CYP2C8 (gene 1558) | [14] | [13]

CCCCCCCCOc1ccc(C(=O)c2ccccc2)c(O)c1
inactive: [1] | BCL2L11 (gene 10018) | [2] | [3] | [4] | Caspase-3 (Homo sapiens) | [5] | [7] | [9] | CYP2C8 (gene 1558) | CYP2C9 (gene 1559) | CYP4A11 (gene 1579) | [10] | [11] | [12]
active: [6] 50 µM | [8] 50 µM
